Assay results from PubChem BioAssay (NCI).
Compounds without any hit were thinned out: in the full panel of roughly 83,000, 20% have a hit.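 Results are percent growth after 48 hours of single-concentration exposure. 100 means growth as in untreated cells, lower positive values show inhibition; negative values down to -100 show cell death.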 Calls of active or inactive are those of the source. Rule for the calls: active = growth percent below 10; inactive = the rest.

Experiments:
Test in all cases: NCI-60 one-dose screen, 48 h (100 = growth as untreated, 0 = no growth, -100 = all killed)
Conditions in all cases: 10 µM unless noted
HCT-15 colon = tested on: HCT-15 colon
HT29 colon = tested on: HT29 colon
SNB-75 CNS = tested on: SNB-75 CNS
SNB-19 CNS = tested on: SNB-19 CNS
U251 CNS = tested on: U251 CNS
PC-3 prostate = tested on: PC-3 prostate
SK-MEL-5 melanoma = tested on: SK-MEL-5 melanoma
UACC-62 melanoma = tested on: UACC-62 melanoma
LOX IMVI melanoma = tested on: LOX IMVI melanoma
SK-MEL-28 melanoma = tested on: SK-MEL-28 melanoma
SK-MEL-2 melanoma = tested on: SK-MEL-2 melanoma
EKVX NSCLC = tested on: EKVX NSCLC
UO-31 renal = tested on: UO-31 renal
TK-10 renal = tested on: TK-10 renal
ACHN renal = tested on: ACHN renal
CAKI-1 renal = tested on: CAKI-1 renal
A498 renal = tested on: A498 renal
CCRF-CEM leukemia = tested on: CCRF-CEM leukemia
MOLT-4 leukemia = tested on: MOLT-4 leukemia
SN12C renal = tested on: SN12C renal

Measured: growth

CC1=C(C(=O)OCc2ccccc2)C(c2ccc(N(C)C)cc2)n2c(nc3ccccc32)N1 (configuration not stated)
inactive: HCT-15 colon 71.4% | HT29 colon 100% | SNB-75 CNS 61.2% | SNB-19 CNS 86.2% | U251 CNS 90.4% | PC-3 prostate 80.8% | SK-MEL-5 melanoma 71.7% | UACC-62 melanoma 42% | LOX IMVI melanoma 75.7% | SK-MEL-28 melanoma 79.9% | SK-MEL-2 melanoma 96.5% | EKVX NSCLC 46% | UO-31 renal 61.1% | TK-10 renal 99.4% | ACHN renal 88.5% | CAKI-1 renal 55.6% | A498 renal 74.5% | CCRF-CEM leukemia 105% | MOLT-4 leukemia 100%

COc1cc(CNC(=O)C[C@H](C)CCC=C(C)C)ccc1OCc1cn(-c2ccccc2Cl)nn1
inactive: HCT-15 colon 53.8% | HT29 colon 76.7% | SNB-75 CNS 60% | SNB-19 CNS 61.3% | U251 CNS 80.6% | PC-3 prostate 49.4% | UACC-62 melanoma 39.6% | LOX IMVI melanoma 56.4% | SK-MEL-28 melanoma 69.8% | SK-MEL-2 melanoma 53.3% | EKVX NSCLC 54% | SN12C renal 69.6% | TK-10 renal 93.1% | CAKI-1 renal 46.3% | CCRF-CEM leukemia 40.1% | MOLT-4 leukemia 16.3%
active: SK-MEL-5 melanoma 5.29%

Cc1nn(-c2ccccc2)c2nc(C)n(C(=O)N/N=C/c3ccccc3)c(=O)c12
inactive: HCT-15 colon 107% | HT29 colon 106% | SNB-75 CNS 62.3% | SNB-19 CNS 87% | U251 CNS 95.5% | PC-3 prostate 92.7% | SK-MEL-5 melanoma 103% | UACC-62 melanoma 92.6% | LOX IMVI melanoma 96.8% | SK-MEL-28 melanoma 105% | SK-MEL-2 melanoma 105% | EKVX NSCLC 94.4% | UO-31 renal 74.1% | TK-10 renal 123% | ACHN renal 94.9% | CAKI-1 renal 76.9% | A498 renal 112% | CCRF-CEM leukemia 96.3% | MOLT-4 leukemia 102%

COc1ccc2[nH]cc(-c3cc(N)n4nc(-c5c[nH]c6ccccc56)cc4n3)c2c1
active: HCT-15 colon -79.2% | HT29 colon -63.8% | U251 CNS -68.2% | SK-MEL-5 melanoma -93.2% | UACC-62 melanoma -81% | LOX IMVI melanoma -85.8% | SK-MEL-28 melanoma -99% | SK-MEL-2 melanoma -63.7% | UO-31 renal -74.9% | TK-10 renal -1.71% | ACHN renal 8.14% | CAKI-1 renal -59.5% | A498 renal -0.442% | CCRF-CEM leukemia -20% | MOLT-4 leukemia -7.46%
inactive: SNB-75 CNS 82.1% | SNB-19 CNS 13.9% | PC-3 prostate 10.9% | EKVX NSCLC 10.9%

COc1ccc(NC(=O)NN2C(=O)c3ccccc3N(C)C2c2ccc(OC)cc2)cc1 (configuration not stated)
inactive: HCT-15 colon 103% | HT29 colon 109% | SNB-75 CNS 91% | SNB-19 CNS 94% | U251 CNS 105% | PC-3 prostate 89.2% | SK-MEL-5 melanoma 92.6% | UACC-62 melanoma 78.1% | LOX IMVI melanoma 98.1% | SK-MEL-28 melanoma 102% | SK-MEL-2 melanoma 95.3% | EKVX NSCLC 100% | UO-31 renal 75.3% | TK-10 renal 97.2% | ACHN renal 106% | CAKI-1 renal 92.7% | A498 renal 108% | CCRF-CEM leukemia 98.7% | MOLT-4 leukemia 96.4%

CC1=C(C(=O)Nc2ccccc2)C(c2ccc3ccccc3c2)n2c(nc3ccccc32)N1 (configuration not stated)
active: SNB-75 CNS -11.1% | LOX IMVI melanoma 9.5%
inactive: HCT-15 colon 40.5% | HT29 colon 69% | SNB-19 CNS 79.4% | U251 CNS 28.6% | PC-3 prostate 21.7% | SK-MEL-5 melanoma 87.3% | UACC-62 melanoma 75% | SK-MEL-28 melanoma 63.2% | SK-MEL-2 melanoma 106% | EKVX NSCLC 85% | UO-31 renal 75% | TK-10 renal 116% | ACHN renal 52.7% | CAKI-1 renal 60.9% | A498 renal 134% | CCRF-CEM leukemia 11.1% | MOLT-4 leukemia 12.7%
